In PubChem BioAssay (NCI):
Compounds without any hit were thinned out: in the full panel of roughly 83,000, 20% have a hit.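 Each cell line was grown in a 96-well plate and treated with one concentration of compound for 48 hours. Values below 10 were considered active.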 A number with no mark means an inactive call. The source made the active and inactive calls.

Tests used:
Assay in all cases: NCI-60 one-dose screen, 48 h (100 = growth as untreated, 0 = no growth, -100 = all killed)
Conditions in all cases: 10 µM unless noted
DU-145 prostate = test system: DU-145 prostate
K-562 leukemia = test system: K-562 leukemia
MALME-3M melanoma = test system: MALME-3M melanoma
MDA-MB-231 breast = test system: MDA-MB-231 breast
RXF 393 renal = test system: RXF 393 renal
SF-268 CNS = test system: SF-268 CNS
SF-295 CNS = test system: SF-295 CNS
SF-539 CNS = test system: SF-539 CNS
UACC-257 melanoma = test system: UACC-257 melanoma
M14 melanoma = test system: M14 melanoma
HCT-15 colon = test system: HCT-15 colon
HT29 colon = test system: HT29 colon
SNB-75 CNS = test system: SNB-75 CNS
SNB-19 CNS = test system: SNB-19 CNS
U251 CNS = test system: U251 CNS
PC-3 prostate = test system: PC-3 prostate
SK-MEL-5 melanoma = test system: SK-MEL-5 melanoma
UACC-62 melanoma = test system: UACC-62 melanoma
LOX IMVI melanoma = test system: LOX IMVI melanoma
SK-MEL-28 melanoma = test system: SK-MEL-28 melanoma

Structure (SMILES) | growth (DU-145 prostate) | growth (K-562 leukemia) | growth (MALME-3M melanoma) | growth (MDA-MB-231 breast) | growth (RXF 393 renal) | growth (SF-268 CNS) | growth (SF-295 CNS) | growth (SF-539 CNS) | growth (UACC-257 melanoma) | growth (M14 melanoma) | growth (HCT-15 colon) | growth (HT29 colon) | growth (SNB-75 CNS) | growth (SNB-19 CNS) | growth (U251 CNS) | growth (PC-3 prostate) | growth (SK-MEL-5 melanoma) | growth (UACC-62 melanoma) | growth (LOX IMVI melanoma) | growth (SK-MEL-28 melanoma)
CN1CCN(c2ccc(-c3ccc4ncc(C#N)c(Nc5ccc(F)c(Cl)c5)c4c3)cn2)CC1 | 27.5% | 17.3% | 27.9% | 77.2% | 27.3% | 47.7% | 71.5% | 60.2% | 34% | 30.5% | 13.4% | 36.6% | 64.1% | 74.7% | 57% | 58.5% | 82.9% | 86% | 68.8% | 70.3%
CCc1ccc2nc(NC(=O)Cc3csc(NC(=O)c4ccco4)n3)sc2c1 | 67% | 64.5% | 59.6% | 67.9% | 73.1% | 43.3% | 77.6% | 34.8% | 101% | 96.7% | 95.5% | 86.5% | 47.1% | 64.4% | 67.3% | 66.1% | 81.6% | 65.9% | 85.7% | 90.9%
O=C(Nn1c(NCC(=O)N2c3ccccc3Sc3ccccc32)nnc1-c1ccc(O)cc1)c1ccccc1 | 113% | 118% | 95.5% | 95.3% | 122% | 105% | 105% | 105% | 104% | 92.8% | 98% | 103% | 102% | 107% | 103% | 90.7% | 107% | 98.9% | 90.8% | 115%
c1ccc2cc(C[n+]3ccn(CCCCCCCCCCCCn4cc[n+](Cc5ccc6ccccc6c5)c4)c3)ccc2c1 | -46.5% (active) | -59% (active) | -76.7% (active) | -74% (active) | -52.2% (active) | -79.5% (active) | -40.3% (active) | -78.6% (active) | -67.5% (active) | -44.9% (active) | 17.4% | -82.7% (active) | -96.2% (active) | -80.5% (active) | -84.6% (active) | -37.6% (active) | -93.5% (active) | -81.7% (active) | -84.9% (active) | -72.3% (active)
O=c1c2cc(F)ccc2sc2c(NCCN3CCOCC3)nc3ccccc3c12 | 68.4% | 0.338% (active) | 92% | 25.9% | 72.9% | 68.7% | 89.4% | 74.7% | 98.2% | 46.5% | 20.8% | 21.6% | 59.5% | 75.3% | 52.4% | 69% | 95.1% | 81.5% | 20.6% | 96.7%
O=C1COCCN1c1ccc(NCc2cn(C(=O)c3ccc(Cl)cc3)c3ccccc23)cc1 | 84.2% | 28.3% | 78.1% | 118% | 8.91% (active) | 98% | 47.2% | 93.4% | 33.6% | 74.1% | 54.9% | 44.5% | 59.6% | 91.7% | 50.9% | 71.4% | 25.1% | -41.1% (active) | 77.1% | 97%
CCc1ccc(Oc2c(-c3ccc(OCCc4cccc(C(F)(F)F)c4)cc3O)n[nH]c2C(F)(F)F)cc1 | 25.6% | 7.94% (active) | 48.8% | 50.2% | 80.7% | 47.7% | 87.6% | 74% | 56.6% | 59.1% | 23.8% | 86.1% | 63.3% | 39.8% | 12.1% | 46.1% | 42% | 18.6% | 17.6% | 44.3%
Cc1cccc2c(=O)c3c(sc12)c(NCc1ccccc1)nc1ccccc13 | 102% | 101% | 110% | 89.4% | 107% | 107% | 98.9% | 102% | 104% | 103% | 64.3% | 83.4% | 96.1% | 107% | 101% | 89.1% | 94.5% | 74.3% | 93.6% | 116%
O=c1c2cc(F)ccc2sc2c(NCCO)nc3ccccc3c12 | 112% | 98.3% | 120% | 98.1% | 109% | 103% | 104% | 99.9% | 104% | 114% | 101% | 107% | 87% | 94% | 97.6% | 105% | 99.4% | 94.2% | 97.2% | 126%
CNCCCC12CCC(c3ccccc31)c1ccccc12 | 103% | 80.6% | 82.6% | 80.2% | 61.7% | 92.5% | 100% | 99.2% | 95.9% | 80.4% | 95.4% | 60.4% | 60.2% | 91.5% | 81.1% | 71.9% | 75.3% | 90.9% | 79.6% | 87.4%
CN(C)CCNc1nc2ccccc2c2c(=O)c3cc(F)ccc3sc12 | 28.1% | -36.5% (active) | 81.9% | 6.88% (active) | 40% | 45.6% | 71.7% | 45.3% | 91.9% | -77.9% (active) | 22.7% | -3.23% (active) | 54.9% | 55.4% | 41.4% | 40.4% | 83.5% | 53.4% | -64.3% (active) | 55.6%
Cc1ccc2sc3c(NCCCN)nc4ccccc4c3c(=O)c2c1 | 15.4% | -37.7% (active) | 104% | -14.6% (active) | 71.4% | 65.1% | 88% | 58% | 101% | 15% | -12.2% (active) | -47.4% (active) | 78.1% | 74.6% | 6.32% (active) | 65.4% | 90.6% | 94.1% | -97.7% (active) | 95.3%
COc1cc2oc(-c3ccc(O)cc3)cc(=O)c2c(O)c1-c1c(OC)cc(O)c2c(=O)cc(-c3ccc(O)cc3)oc12 | 53.5% | 44.5% | 63.2% | 48.5% | -44.1% (active) | 12.8% | 67.1% | 18% | 91.5% | 28% | 30.4% | 12.1% | -2.61% (active) | 17.8% | 19.2% | 72.3% | -49.5% (active) | -26.3% (active) | 18.2% | 18.3%
O=C(O)CCC(=O)Nc1nnc(-c2ccccc2)s1 | 105% | 91.7% | 114% | 108% | 120% | 96.4% | 96.9% | 102% | 104% | 102% | 93.7% | 106% | 87.8% | 105% | 105% | 94.8% | 103% | 97.8% | 99.5% | 107%
O=c1c2cc(F)ccc2sc2c(NCCCNCCO)nc3ccccc3c12 | 8.53% (active) | -44.3% (active) | 69.5% | -33.1% (active) | 44.8% | 41.6% | 65.3% | -24.1% (active) | 91.2% | -79% (active) | -9.91% (active) | -53.3% (active) | 53.8% | 58.5% | 6.22% (active) | 25.2% | 70.5% | -39.4% (active) | -94.1% (active) | 28.1%
CC1=NN(c2ccc(S(=O)(=O)O)cc2)C(=O)C1N=Nc1ccc(-c2ccc(N=Nc3ccc(OS(=O)(=O)c4ccc(C)cc4)cc3)c(S(=O)(=O)O)c2)cc1 (stereo not given) | 107% | 94.4% | 108% | 97.1% | 61.7% | 100% | 77.5% | 85.1% | 104% | 103% | 82.8% | 93.3% | 78.8% | 104% | 96.2% | 86.3% | 104% | 92% | 69.4% | 103%
